Assay outcomes (PubChem BioAssay)
Most compounds without a hit are left out; they make up all but 1.1% or so of the library.
NCOA1 inh: inhibitors of human steroid receptor coactivator 1 (SRC1); AID 588354; HEK293 GAL4-SRC1 luciferase reporter, luminescence; inhibition, % at 3.6 µM; 0.12% of 360,000 active; Q15788;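 active = inhibition above the campaign mean plus 3 SD, with each screening campaign given its own cutoff, cut at about 60% in these data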;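 note: 0% = DMSO treated cells and 100% = gossypol at 36 µM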
COUP-TFII inh: NR2F2 (human) inhibition, primary screen; inhibition, % at 8.6 µM; P24468; 0.7% of 370,000 active; HEK293T NGFI-A luciferase reporter, luminescence;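 active = inhibition above a per-plate cutoff, mean inhibition of test wells between control levels plus 3 SD, cut at about 38% in these data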;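 note: cells cotransfected with COUP-TFII expression vector driving the NGFI-A reporter; 0% = median of COUP-TF2 test wells and 100% = reporter-only cells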
NCOA3 inh: human NCOA3 inhibition; inhibition, % at 3.6 µM; HEK293 GAL4-SRC3 luciferase reporter, luminescence; 0.17% of 360,000 active; Q9Y6Q9;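 active = inhibition above a per-campaign cutoff, the mean of all compounds plus 3 SD, cut at about 60% in these data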;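 note: 0% = DMSO-treated cells and 100% = gossypol-treated cells at 36 µM; higher means less SRC3-driven luciferase light from the GAL4 reporter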
LRH-1 inv ag: inverse agonists of human LRH-1 (NR5A2) | 0.13% of 360,000 active | HEK293T StAR-luciferase reporter, LRH-1 transfected, 24 h | O00482 | inhibition, % at 3.6 µM;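 active = inhibition above the mean inhibition of all tested compounds plus 3 SD, cut at about 73% in these data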;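 note: 0% = DMSO wells and 100% = reporter-only cells lacking LRH-1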
Target sequence (O00482 whole entry, looked up): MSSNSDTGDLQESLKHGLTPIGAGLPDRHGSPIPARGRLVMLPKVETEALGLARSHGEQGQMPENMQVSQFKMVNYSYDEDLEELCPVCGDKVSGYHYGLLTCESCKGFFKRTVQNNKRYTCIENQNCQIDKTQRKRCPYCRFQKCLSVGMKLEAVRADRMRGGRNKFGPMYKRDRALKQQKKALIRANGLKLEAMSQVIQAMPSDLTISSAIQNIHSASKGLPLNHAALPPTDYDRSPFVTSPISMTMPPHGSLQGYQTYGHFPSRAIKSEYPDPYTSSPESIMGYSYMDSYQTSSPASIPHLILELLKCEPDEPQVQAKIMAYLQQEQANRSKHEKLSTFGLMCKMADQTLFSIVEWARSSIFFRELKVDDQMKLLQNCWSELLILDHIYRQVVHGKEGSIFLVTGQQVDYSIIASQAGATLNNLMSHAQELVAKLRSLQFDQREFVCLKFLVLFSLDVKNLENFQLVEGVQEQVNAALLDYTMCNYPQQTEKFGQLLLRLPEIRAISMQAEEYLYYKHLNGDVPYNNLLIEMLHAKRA
SRC2 inh: human SRC2 (NCOA2) inhibition; Q15596; HEK293 GAL4-SRC2 luciferase reporter, luminescence; inhibition, % at 9 µM; 0.17% of 370,000 active;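 active = inhibition above the mean inhibition of all tested compounds plus 3 SD, set per campaign, cut at about 52% in these data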;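 note: 0% = DMSO treated cells and 100% = cells given Gossypol at 36 µM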
GalR3 antag: blocks the human galanin receptor 3. HEK293 GalR3-CNG cAMP membrane potential fluorescence; galR3 body fused to GalR1 C-terminus. inhibition, % at 3 µM. 0.44% of 360,000 active;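 active = inhibition above the screen-wide average plus 3 SD, cut at about 13% in these data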;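 note: forskolin and galanin both at EC90 stimulate the cells; cAMP rise reported by CNG channel membrane potential dye signal; 0% = forskolin plus galanin with DMSO and 100% = forskolin alone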
GalR3 antag conf: confirmation of human galanin receptor 3 antagonists. shares compounds with GalR3 antag. HEK293 GalR3 CNG cAMP biosensor, membrane potential fluorescence; galR3 fused to GalR1 carboxy tail; challenged with forskolin and galanin at EC90. inhibition, % at 3 µM. 59% of 1,600 active. AID 652245;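 active = inhibition above the primary screen's cutoff, the mean inhibition of all screened compounds plus 3 SD, cut at about 13% in these data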;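 note: 0% = forskolin plus galanin and 100% = forskolin alone with DMSO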
CNG parental: acts as nonspecific agonist in parental HEK-CNG cells. shares compounds with GalR3 antag. HEK293-CNG parental cells, cAMP membrane potential fluorescence; normalised: DMSO wells 0%, forskolin wells 100%. activation, % at 3 µM. 10% of 1,600 active. AID 652268; in the data active = activation above about 1.3%
Starred values were filed as active, the others as inactive; / = not tested or not shown.

SMILES | NCOA1 inh | COUP-TFII inh | NCOA3 inh | LRH-1 inv ag | SRC2 inh | GalR3 antag | GalR3 antag conf | CNG parental
O=S(=O)(CC1NCc2ccccc21)NC1CCCC1 (stereo not drawn) | / | 6 | / | / | -2 | / | / | /
CCC[C@H]1[C@@H](OC(=O)NCCc2c[nH]c3ccccc23)CC[C@@]23CCCN2C(=O)CCC[C@@H]13 | / | 3 | / | / | / | / | / | /
COc1ccccc1-c1nc(-c2ccccn2)no1 | -32 | 7 | -61 | -68 | 5 | 2 | / | /
C=CCn1c(SC2CCOC2=O)nc2sc(C)c(C)c2c1=O (stereo not drawn) | -4 | 8 | 6 | -10 | 4 | 35* | 36* | 0
COc1cccc(Cn2c(NCc3ccccn3)nc3c2c(=O)n(C)c(=O)n3C)c1 | / | -1 | / | / | -26 | 14* | 10 | 0
O=C(Nc1cccc(F)c1)C1CCCN(S(=O)(=O)c2ccc(-n3cnnn3)cc2)C1 (stereo not drawn) | 14 | -4 | 2 | -2 | 13 | 14* | 0 | -1
CC(=O)N1CCN(c2ccc(NC(=S)NC(=O)COc3ccc(C(C)(C)C)cc3)cc2)CC1 | 3 | 11 | 22 | 9 | 4 | 30* | 95* | -1
C=CCNc1nc2c(c(=O)n(C)c(=O)n2C)n1CCCCCC | 13 | 61* | 27 | 46 | 4 | 41* | 83* | 0
CCCCN(C)CCn1c(=S)[nH]c2ncccc2c1=O | -45 | -1 | -2 | 7 | -15 | 40* | 4 | 0
Cc1ccc(NC(=O)c2ccc(CN3CCc4ccccc4C3)cc2)cc1 | -24 | 23 | -29 | -25 | 10 | 27* | 104* | 0
COC(=O)CSc1nc(N)c(C#N)c(-c2ccc(O)cc2)c1C#N | -2 | -21 | -3 | 19 | -24 | 45* | 74* | 1
CC(C)(C)OC(=O)NCCCCCc1nnc(SCC(=O)Nc2cccc(Cl)c2)o1 | -16 | 26 | 6 | 12 | 12 | 17* | 77* | -1
CC(C)C[C@@H]1COc2cc(N3CCCC3)ccc2S(=O)(=O)N1C | / | -12 | / | / | -22 | / | / | /
COc1ccccc1OCC(=O)Nc1ccncc1 | -15 | -2 | -24 | 1 | -14 | -3 | / | /
C#CCNC(=O)C[C@@H]1C[C@]2(C(=O)OCC)CCC3=C2N(CCC3)C1=O | / | 1 | / | / | -2 | / | / | /
Fc1cccc(CNC(=S)OC2CCC23CCC(c2ccccc2)CC3)c1 (stereo not drawn) | / | 3 | / | / | -12 | / | / | /
CCOc1cc(CNCC2CCCN2CC)cc(Cl)c1OC (stereo not drawn) | -5 | -5 | -8 | -20 | 15 | 15* | 3 | 1
O=C(C1CC1)N1CCc2cc(Br)c(S(=O)(=O)NCCCN3CCCCC3)cc21 | / | -2 | / | / | -23 | / | / | /
CN(C(=O)CNC(=O)c1ccccc1OCC(=O)Nc1ccc(I)cc1)c1ccccc1 | / | -6 | / | / | -4 | / | / | /
O=C(O)CC(SCC(=O)Nc1ccc(Cl)c(S(=O)(=O)N2CCOCC2)c1)C(=O)O (stereo not drawn) | 0 | -7 | 4 | 3 | 17 | -2 | / | /
CCN(CC)S(=O)(=O)c1ccc(N2CCCC2)c(NC(=O)Cc2cc(OC)c(OC)c(OC)c2)c1 | 6 | -14 | 14 | -3 | -3 | 19* | 3 | 0
COc1ccc(OCC(=O)Nc2ccc(S(=O)(=O)N3CCOCC3)cc2)cc1 | 1 | 6 | 10 | 7 | -2 | 0 | / | /
Cc1ccc(NC(=O)c2ccc(CS(=O)(=O)Cc3ccccc3C)o2)c(C)c1 | / | 0 | / | / | 0 | / | / | /
C[C@H](O)[C@@H]1CN2CCc3c([nH]c4c(-c5ccccc5)cccc34)[C@@H]2C[C@@H]1N(C)C(=S)Nc1ccc(C#N)cc1 | / | -22 | / | / | -22 | / | / | /
Cc1cccc(N2CCN(S(=O)(=O)c3cc(-c4cc(C)no4)ccc3C)CC2C)c1 (stereo not drawn) | 30 | 34 | 30 | 14 | 26 | 52* | 88* | 0
C=CCN1C(=O)/C(=C2/Sc3ccccc3N2CC)SC1=S | 2 | 13 | -7 | 8 | -19 | 0 | / | /
Cc1ccc(CC(=O)Nc2cccnc2)cc1 | 4 | -10 | 8 | 1 | 19 | -2 | / | /
